Assay [1] is described as follows: BSK_4H_Eotaxin3: BioMAP Diversity Plus: 4H Assay for Eotaxin 3 Biomarker Activity (AID 2283000).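 As to outcome: CCL26 protein level quantified by ELISA in parallel with SRB cytotoxicity check.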 The settings on record: primary human endothelial cells (HUVEC); actives raise or lower the signal. The procedure, abridged: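 Eotaxin-3 (CCL26) levels were measured by ELISA in HUVEC primary cultures 24 h post-dosing. Gain or loss of signal was fitted in both directions, with DMSO serving as baseline and negative control.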

Assay [2] has as its target human Peroxisome Proliferator-activated Receptor alpha (PPARa), PPARA (gene 5465) (UniProt Q07869). The assay can be described thus: ATG_PPARa_TRANS: Attagene TRANS-FACTORIAL HepG2 Assay for human Peroxisome Proliferator-activated Receptor alpha (PPARa) (AID 2283001; active = hit-call score of the fitted dose curve at least 0.9, where 1 is the maximum). An outline of the steps: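 Reporter transcripts quantified by RT-PCR plus capillary electrophoresis after 24 h treatment, fitted upward relative to DMSO. Cells: human HepG2 transiently carrying multiple GAL4-UAS reporter units driven by NR-Gal4 chimeras.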

Read-out in assay [3]: Intercellular Adhesion Molecule 1 (ICAM1), ICAM1 (gene 3383)
Put plainly: BSK_3C_ICAM1: BioMAP Diversity Plus: 3C Assay for Intercellular Adhesion Molecule 1 (ICAM1) Biomarker Activity (AID 2283003). The settings on record: primary human endothelial cells (HUVEC); actives raise or lower the signal. An outline of the steps:
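ELISA readout of ICAM1 in human umbilical vein endothelial cells in the 3C system, taken 24 h post-dose. Gain or loss of signal versus DMSO was fitted in both directions, with SRB total-protein staining run in parallel.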

Assay [4] deals with human Retinoic Acid Receptor beta (RARb), RARB (gene 5915) (UniProt P10826). Put plainly: ATG_RARb_TRANS: Attagene TRANS-FACTORIAL HepG2 Assay for human Retinoic Acid Receptor beta (AID 2283004; active = hit-call score of the fitted dose curve at least 0.9, where 1 is the maximum). The procedure, abridged: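 HepG2 cells were transiently transfected with GAL4-UAS reporter units that report activity of exogenous chimeric NR-Gal4 proteins, then exposed to compound for 24 h. Reporter mRNA was quantified by RT-PCR with capillary electrophoresis fluorescence, as gain of signal over DMSO.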

Assay [5] deals with Retinoic acid receptor alpha (Homo sapiens) (UniProt P10276). The assay can be described thus: ATG_RARa_TRANS: Attagene TRANS-FACTORIAL HepG2 Assay for human Retinoic Acid Receptor alpha (RARa) (AID 2283005; active = hit-call score of the fitted dose curve at least 0.9, where 1 is the maximum). An outline of the steps: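 Reporter transcripts, measured by RT-PCR with fluorescent labeling and capillary electrophoresis after 24 h dosing, reflect activity of an exogenous human RARa–GAL4 fusion in transiently transfected HepG2. Fitted for increase relative to DMSO.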

Assay [6] is described as follows: BSK_3C_Proliferation: Cell Proliferation Assessment in the BioMAP Diversity Plus: 3C Assay (AID 2283006).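 As to AC50: potency may reflect either rise or fall in cell number versus DMSO.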 The settings on record: primary human endothelial cells (HUVEC). The procedure, abridged:
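Proliferation as total protein: sulforhodamine B (0.1%) stain of TCA-fixed subconfluent human umbilical vein endothelial cells, absorbance 560 nm, 48 h after dosing. Activity fitted in both directions against DMSO baseline.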

Assay [7] addresses Nuclear receptor subfamily 1 group I member 2 (Homo sapiens) (UniProt O75469). Put plainly: ATG_PXR_TRANS: Attagene TRANS-FACTORIAL HepG2 Assay for human Pregnane X Receptor (PXR) (AID 2283008; active = hit-call score of the fitted dose curve at least 0.9, where 1 is the maximum). The procedure, abridged: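 Trans-factorial format: exogenous NR-Gal4 fusion activity, not endogenous factor, in transfected human HepG2 liver cells. After 24 h dosing, RNA isolated, reverse-transcribed, amplified and resolved by capillary electrophoresis; induction scored versus DMSO.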

Assay [8] has as its target human RAR-related Orphan Receptor gamma (RORg), RORC (gene 6097) (UniProt P51449). Put plainly: ATG_RORg_TRANS: Attagene TRANS-FACTORIAL HepG2 Assay for human RAR-related Orphan Receptor gamma (RORg) (AID 2283011; active = hit-call score of the fitted dose curve at least 0.9, where 1 is the maximum). An outline of the steps:
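HepG2 cells transiently transfected with GAL4-UAS reporter units and chimeric RORg-Gal4 construct; after 24 h chemical exposure, reporter mRNA measured by RT-PCR with fluorescent capillary electrophoresis, gain of signal fitted against DMSO.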

In assay [9] the target is Retinoic acid receptor RXR-alpha (Homo sapiens) (UniProt P19793). The assay can be described thus: ATG_RXRa_TRANS: Attagene TRANS-FACTORIAL HepG2 Assay for human Retinoid X Receptor alpha (RXRa) (AID 2283012; active = hit-call score of the fitted dose curve at least 0.9, where 1 is the maximum). The procedure, abridged: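 TRANS format reporting activity of exogenous RXRa-Gal4 chimera in transiently transfected HepG2, 24 h exposure. Reporter transcripts quantified by RT-PCR with capillary electrophoresis, with gain of signal scored relative to DMSO.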

Assay [10] has as its target human Retinoid X Receptor beta (RXRb), RXRB (gene 6257) (UniProt P28702). The assay can be described thus: ATG_RXRb_TRANS: Attagene TRANS-FACTORIAL HepG2 Assay for human Retinoid X Receptor beta (RXRb) (AID 2283013; active = hit-call score of the fitted dose curve at least 0.9, where 1 is the maximum). An outline of the steps:
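Readout is reporter transcript induction after 24 h dosing. It is measured by RT-PCR of total RNA followed by fluorescent capillary electrophoresis. HepG2 liver cells carry transfected multiple reporter units driven by an exogenous RXRb-Gal4 fusion; activity is relative to DMSO.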

Assay [11] deals with human Thyroid Receptor alpha (THRa1), THRA (gene 7067) (UniProt P10827). Put plainly: ATG_THRa1_TRANS: Attagene TRANS-FACTORIAL HepG2 Assay for human Thyroid Receptor alpha (THRa1) (AID 2283014; active = hit-call score of the fitted dose curve at least 0.9, where 1 is the maximum). An outline of the steps:
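HepG2 cells transiently transfected with chimeric NR-Gal4 and GAL4-UAS reporter units, dosed 24 h. Reporter mRNA quantified by RT-PCR, fluorescent labeling, HpaI digestion and capillary electrophoresis; gain-of-signal fit versus DMSO.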

Read-out in assay [12]: E-selectin (Homo sapiens) (UniProt P16581)
The assay can be described thus: BSK_3C_Eselectin: BioMAP Diversity Plus: 3C Assay for Eselectin Biomarker Activity (AID 2283015).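 As to outcome: cell surface E-selectin protein quantified by ELISA 24 h after dosing.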 The following applies: primary human endothelial cells (HUVEC); actives raise or lower the signal. The procedure, abridged:
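Primary human umbilical vein endothelial cells (3C system), read 24 h after compound addition; E-selectin measured by ELISA. Bidirectional curve fitting against DMSO baseline; cytotoxicity by parallel SRB total-protein staining.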

Read-out in assay [13]: Interleukin-1 alpha (IL1a), IL1A (gene 3552)
Put plainly: BSK_BE3C_IL1a: BioMAP Diversity Plus: BE3C Assay for Interleukin-1 alpha (IL1a) Biomarker Activity (AID 2283016). The following applies: primary human bronchial epithelial cells; actives raise or lower the signal. The procedure, abridged: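 IL-1a measured by ELISA after 24 h treatment of human primary bronchial epithelial cells, with gain or loss of signal fitted versus DMSO. Parallel cultures stained with SRB gauge overt cytotoxicity.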

Read-out in assay [14]: Monocyte Chemoattractant Protein-1 (MCP1), CCL2 (gene 6347)
The assay can be described thus: BSK_4H_MCP1: BioMAP Diversity Plus: 4H Assay for Monocyte Chemoattractant Protein-1 (MCP1) Biomarker Activity (AID 2283018). The following applies: primary human endothelial cells (HUVEC); actives raise or lower the signal. The procedure, abridged:
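ELISA of MCP-1 (CCL2) 24 h after chemical dosing of HUVEC in the BioMAP 4H system. Gain or loss versus DMSO fitted; parallel SRB staining (560 nm) tracked overt cytotoxicity.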

Read-out in assay [15]: Human Leukocyte Antigen - DR isotype (HLADR), HLA-DRA (gene 3122)
Put plainly: BSK_3C_HLADR: BioMAP Diversity Plus: 3C Assay for Human Leukocyte Antigen - DR isotype (HLADR) Biomarker Activity (AID 2283019).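 As to outcome: ELISA of cell-surface HLA-DR on HUVEC 24 h after dosing.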 The following applies: primary human endothelial cells (HUVEC); actives raise or lower the signal. An outline of the steps:
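HUVEC monoculture, HLA-DR measured by ELISA 24 h after chemical dosing. Fitted bidirectionally against DMSO baseline; parallel SRB staining assessed cytotoxicity, with 3C proliferation read by SRB at 48 h.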

Assay [16] concerns the target Peroxisome proliferator-activated receptor gamma (Homo sapiens) (UniProt P37231). The assay can be described thus: ATG_PPARg_TRANS: Attagene TRANS-FACTORIAL HepG2 Assay for human Peroxisome Proliferator-activated Receptor-gamma (PPARg) (AID 2283007; active = hit-call score of the fitted dose curve at least 0.9, where 1 is the maximum). An outline of the steps:
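After 24 h of chemical exposure, transfected HepG2 cells carrying PPARγ-Gal4 chimera reporter constructs are lysed for RNA. Reporter transcripts are measured by RT-PCR and capillary electrophoresis with fluorescent labelling, and gain of signal is fitted versus DMSO.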

For assay [17], the target named is human RAR-related Orphan Receptor beta (RORb), RORB (gene 6096) (UniProt Q92753). The assay can be described thus: ATG_RORb_TRANS: Attagene TRANS-FACTORIAL HepG2 Assay for human RAR-related Orphan Receptor beta (RORb) (AID 2283010; active = hit-call score of the fitted dose curve at least 0.9, where 1 is the maximum). An outline of the steps: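 Read-out is reporter mRNA induction, quantified by RT-PCR with fluorescent capillary electrophoresis, 24 h post-dose in transiently transfected HepG2 expressing exogenous NR-Gal4 chimera. Activity fitted upward versus DMSO.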

The target of assay [18] is human Peroxisome Proliferator-activated Receptor delta (PPARd), PPARD (gene 5467) (UniProt Q03181). Put plainly: ATG_PPARd_TRANS: Attagene TRANS-FACTORIAL HepG2 Assay for human Peroxisome Proliferator-activated Receptor delta (PPARd) (AID 2283002; active = hit-call score of the fitted dose curve at least 0.9, where 1 is the maximum). An outline of the steps:
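Read-out is induced reporter mRNA, quantified by RT-PCR with fluorescent labelling and capillary electrophoresis after 24 h dosing. Cells are HepG2 transiently carrying multiple GAL4-UAS reporter units driven by exogenous NR-GAL4 chimeras; DMSO serves as baseline.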

Records with an inconclusive call do not appear. Activity calls are given as the source filed them. The calls were made as follows, unless noted: active = hit-call score of the fitted dose curve at least 0.9, where 1 is the maximum; inactive = score below 0.9.

Usually AC50 stands for the midpoint of the concentration-response curve, whichever way the signal moves.

Sequence of human RAR-related Orphan Receptor gamma (RORg), RORC (gene 6097) (P51449 whole entry, looked up, the tested form may be a part): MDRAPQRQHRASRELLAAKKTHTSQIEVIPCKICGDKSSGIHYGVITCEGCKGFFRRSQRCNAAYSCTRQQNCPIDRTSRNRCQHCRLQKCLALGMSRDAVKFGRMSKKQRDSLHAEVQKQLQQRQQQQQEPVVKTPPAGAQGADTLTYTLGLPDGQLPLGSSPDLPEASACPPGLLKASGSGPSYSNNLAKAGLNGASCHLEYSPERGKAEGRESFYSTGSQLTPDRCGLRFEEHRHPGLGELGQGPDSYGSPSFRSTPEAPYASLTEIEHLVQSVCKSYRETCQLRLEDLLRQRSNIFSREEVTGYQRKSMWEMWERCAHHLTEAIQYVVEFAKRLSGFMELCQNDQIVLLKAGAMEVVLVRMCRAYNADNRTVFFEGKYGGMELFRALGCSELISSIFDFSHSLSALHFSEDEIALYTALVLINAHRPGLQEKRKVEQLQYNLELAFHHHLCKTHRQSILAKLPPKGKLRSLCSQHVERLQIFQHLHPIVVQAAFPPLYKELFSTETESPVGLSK
Sequence of Retinoic acid receptor RXR-alpha (Homo sapiens) (P19793 whole entry, looked up, the tested form may be a part): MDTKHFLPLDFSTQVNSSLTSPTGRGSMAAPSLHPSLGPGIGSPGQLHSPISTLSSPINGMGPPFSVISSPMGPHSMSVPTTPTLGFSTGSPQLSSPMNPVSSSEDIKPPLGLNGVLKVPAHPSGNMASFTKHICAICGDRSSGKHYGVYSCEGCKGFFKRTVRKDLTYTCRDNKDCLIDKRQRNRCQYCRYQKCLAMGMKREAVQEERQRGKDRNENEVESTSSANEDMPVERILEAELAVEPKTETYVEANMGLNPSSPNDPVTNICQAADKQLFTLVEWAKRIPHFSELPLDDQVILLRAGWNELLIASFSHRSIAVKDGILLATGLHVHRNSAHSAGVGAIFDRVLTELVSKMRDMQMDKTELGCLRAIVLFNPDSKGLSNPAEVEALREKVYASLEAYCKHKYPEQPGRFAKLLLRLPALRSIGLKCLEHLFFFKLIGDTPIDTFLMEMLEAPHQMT
Sequence of E-selectin (Homo sapiens) (P16581 whole entry, looked up): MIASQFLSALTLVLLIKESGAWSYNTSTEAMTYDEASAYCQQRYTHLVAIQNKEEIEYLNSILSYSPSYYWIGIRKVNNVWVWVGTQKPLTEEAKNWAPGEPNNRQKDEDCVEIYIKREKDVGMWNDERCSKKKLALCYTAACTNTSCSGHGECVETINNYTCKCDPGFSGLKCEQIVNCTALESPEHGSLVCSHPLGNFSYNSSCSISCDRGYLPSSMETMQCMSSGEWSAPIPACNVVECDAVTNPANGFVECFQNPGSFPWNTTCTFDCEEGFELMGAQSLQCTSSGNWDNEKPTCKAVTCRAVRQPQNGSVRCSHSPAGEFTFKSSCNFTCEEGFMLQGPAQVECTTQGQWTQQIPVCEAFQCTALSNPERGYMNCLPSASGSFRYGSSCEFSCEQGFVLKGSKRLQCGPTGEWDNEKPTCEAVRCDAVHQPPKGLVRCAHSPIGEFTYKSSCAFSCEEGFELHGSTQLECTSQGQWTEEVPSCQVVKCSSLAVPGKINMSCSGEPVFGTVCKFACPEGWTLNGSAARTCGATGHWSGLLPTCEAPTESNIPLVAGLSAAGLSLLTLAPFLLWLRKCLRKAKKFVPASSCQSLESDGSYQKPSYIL
Sequence of human Retinoid X Receptor beta (RXRb), RXRB (gene 6257) (P28702 whole entry, looked up, the tested form may be a part): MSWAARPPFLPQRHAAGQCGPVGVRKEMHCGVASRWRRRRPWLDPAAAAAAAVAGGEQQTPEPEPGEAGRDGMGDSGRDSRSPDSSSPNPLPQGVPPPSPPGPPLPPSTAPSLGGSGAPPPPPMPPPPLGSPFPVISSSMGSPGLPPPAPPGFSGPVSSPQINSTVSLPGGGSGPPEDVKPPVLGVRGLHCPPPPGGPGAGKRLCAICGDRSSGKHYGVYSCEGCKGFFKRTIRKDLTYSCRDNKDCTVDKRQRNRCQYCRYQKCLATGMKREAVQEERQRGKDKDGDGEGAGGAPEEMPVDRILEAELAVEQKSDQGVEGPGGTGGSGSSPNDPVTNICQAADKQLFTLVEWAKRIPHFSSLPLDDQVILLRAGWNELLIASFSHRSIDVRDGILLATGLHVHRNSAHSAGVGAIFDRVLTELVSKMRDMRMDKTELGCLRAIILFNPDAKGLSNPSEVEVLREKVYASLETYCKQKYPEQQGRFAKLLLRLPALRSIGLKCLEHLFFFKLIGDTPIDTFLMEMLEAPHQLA
Sequence of Peroxisome proliferator-activated receptor gamma (Homo sapiens) (P37231 whole entry, looked up, the tested form may be a part): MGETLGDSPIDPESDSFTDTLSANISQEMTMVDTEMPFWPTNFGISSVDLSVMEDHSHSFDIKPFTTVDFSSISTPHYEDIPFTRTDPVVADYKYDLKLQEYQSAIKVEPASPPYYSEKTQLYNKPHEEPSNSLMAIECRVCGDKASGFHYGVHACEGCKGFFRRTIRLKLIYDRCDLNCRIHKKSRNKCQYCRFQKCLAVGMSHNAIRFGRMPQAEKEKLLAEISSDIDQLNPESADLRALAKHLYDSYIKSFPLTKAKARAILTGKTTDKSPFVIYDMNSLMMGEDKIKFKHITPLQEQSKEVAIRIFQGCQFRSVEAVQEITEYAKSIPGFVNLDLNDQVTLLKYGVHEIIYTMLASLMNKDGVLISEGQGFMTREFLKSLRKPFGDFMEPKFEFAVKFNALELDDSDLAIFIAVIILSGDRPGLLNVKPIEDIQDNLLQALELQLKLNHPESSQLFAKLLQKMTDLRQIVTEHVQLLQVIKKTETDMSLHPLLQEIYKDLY
Sequence of human Peroxisome Proliferator-activated Receptor alpha (PPARa), PPARA (gene 5465) (Q07869 whole entry, looked up, the tested form may be a part): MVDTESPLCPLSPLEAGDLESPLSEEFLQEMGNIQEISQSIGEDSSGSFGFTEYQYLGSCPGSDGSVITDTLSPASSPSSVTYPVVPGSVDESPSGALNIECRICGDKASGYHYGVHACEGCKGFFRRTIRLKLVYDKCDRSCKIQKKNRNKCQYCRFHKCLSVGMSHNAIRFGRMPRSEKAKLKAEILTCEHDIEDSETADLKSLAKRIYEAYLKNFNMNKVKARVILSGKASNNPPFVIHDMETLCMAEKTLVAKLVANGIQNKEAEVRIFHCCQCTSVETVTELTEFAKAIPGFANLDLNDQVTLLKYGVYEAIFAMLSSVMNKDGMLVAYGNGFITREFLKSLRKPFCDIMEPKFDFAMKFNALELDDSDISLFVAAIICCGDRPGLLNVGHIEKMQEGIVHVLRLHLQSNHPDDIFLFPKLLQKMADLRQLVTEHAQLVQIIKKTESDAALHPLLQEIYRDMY
Sequence of human Thyroid Receptor alpha (THRa1), THRA (gene 7067) (P10827 whole entry, looked up, the tested form may be a part): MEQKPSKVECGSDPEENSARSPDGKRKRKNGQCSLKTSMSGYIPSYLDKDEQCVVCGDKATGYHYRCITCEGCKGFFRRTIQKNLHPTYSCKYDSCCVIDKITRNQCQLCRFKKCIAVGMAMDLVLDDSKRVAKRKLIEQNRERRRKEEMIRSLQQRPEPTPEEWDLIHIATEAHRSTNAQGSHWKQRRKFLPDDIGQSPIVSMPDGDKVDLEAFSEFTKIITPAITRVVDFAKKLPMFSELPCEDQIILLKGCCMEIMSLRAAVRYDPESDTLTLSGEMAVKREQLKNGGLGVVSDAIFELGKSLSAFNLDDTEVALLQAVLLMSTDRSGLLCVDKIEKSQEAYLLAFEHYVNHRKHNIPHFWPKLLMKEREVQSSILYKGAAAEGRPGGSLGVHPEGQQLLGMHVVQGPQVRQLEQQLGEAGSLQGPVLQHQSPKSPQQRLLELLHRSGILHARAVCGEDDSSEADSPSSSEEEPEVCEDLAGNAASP
Sequence of Nuclear receptor subfamily 1 group I member 2 (Homo sapiens) (O75469 whole entry, looked up, the tested form may be a part): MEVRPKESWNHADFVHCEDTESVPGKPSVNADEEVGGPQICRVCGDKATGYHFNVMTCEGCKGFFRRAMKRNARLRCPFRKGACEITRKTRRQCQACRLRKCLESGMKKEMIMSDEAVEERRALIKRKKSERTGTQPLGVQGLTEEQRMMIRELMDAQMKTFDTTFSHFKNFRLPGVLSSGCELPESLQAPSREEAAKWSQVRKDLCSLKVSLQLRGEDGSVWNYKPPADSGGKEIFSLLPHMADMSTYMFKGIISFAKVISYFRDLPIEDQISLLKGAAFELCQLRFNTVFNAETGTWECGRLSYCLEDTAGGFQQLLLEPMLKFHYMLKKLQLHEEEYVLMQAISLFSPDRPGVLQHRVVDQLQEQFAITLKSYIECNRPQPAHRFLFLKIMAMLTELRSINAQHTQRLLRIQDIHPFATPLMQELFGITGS
Sequence of human Retinoic Acid Receptor beta (RARb), RARB (gene 5915) (P10826 whole entry, looked up, the tested form may be a part): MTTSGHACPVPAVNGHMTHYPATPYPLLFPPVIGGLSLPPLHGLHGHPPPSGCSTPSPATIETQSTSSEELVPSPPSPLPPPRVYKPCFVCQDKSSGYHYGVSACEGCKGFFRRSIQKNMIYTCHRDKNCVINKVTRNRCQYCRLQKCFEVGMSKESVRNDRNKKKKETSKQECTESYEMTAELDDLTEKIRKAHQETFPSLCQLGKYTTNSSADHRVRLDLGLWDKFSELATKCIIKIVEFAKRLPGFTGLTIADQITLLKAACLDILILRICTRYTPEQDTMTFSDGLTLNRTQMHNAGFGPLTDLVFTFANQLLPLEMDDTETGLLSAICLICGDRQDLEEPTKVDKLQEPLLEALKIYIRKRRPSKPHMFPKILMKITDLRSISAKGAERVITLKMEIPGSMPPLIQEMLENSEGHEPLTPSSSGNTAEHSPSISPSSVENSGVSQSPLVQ
Sequence of Retinoic acid receptor alpha (Homo sapiens) (P10276 whole entry, looked up, the tested form may be a part): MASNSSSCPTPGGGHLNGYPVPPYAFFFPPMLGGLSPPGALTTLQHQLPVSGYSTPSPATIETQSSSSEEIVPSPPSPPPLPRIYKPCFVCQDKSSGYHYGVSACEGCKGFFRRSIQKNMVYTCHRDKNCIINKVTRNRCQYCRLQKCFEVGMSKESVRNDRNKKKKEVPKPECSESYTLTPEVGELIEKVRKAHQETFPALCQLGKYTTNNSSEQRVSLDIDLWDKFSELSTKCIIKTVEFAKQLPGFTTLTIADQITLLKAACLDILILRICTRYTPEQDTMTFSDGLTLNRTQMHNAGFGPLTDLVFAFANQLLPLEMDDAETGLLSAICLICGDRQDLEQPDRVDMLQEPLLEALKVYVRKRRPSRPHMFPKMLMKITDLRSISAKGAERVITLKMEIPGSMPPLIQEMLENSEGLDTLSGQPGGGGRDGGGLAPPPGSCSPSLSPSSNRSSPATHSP

On to `COC(=O)c1ccc(C(=O)OC)cc1`, for which the outcome in [1], in assay [2], in assay [3], in assay [4], in [5] and in assay [6] was inactive. In addition, the outcome in assay [7], in [8], in assay [9], in [10], in assay [11] and in [12] was inactive. For the same molecule, the result in assay [13], in assay [14] and in assay [15] was inactive.
In the case of `CC(=O)OC(C)(C)C1CC=C(C)CC1` (centres undefined), the AC50 was 33.3 µM (active) in assay [1]; 28.4 µM (active) in [6]; 33.8 µM (active) in assay [7]; 31 µM (active) in [12]; 29.8 µM (active) in [14]; 31.3 µM (active) in assay [15]. Also, the molecule was classed as inactive in assay [2], in [3], in assay [16], in [17], in assay [8] and in assay [9]. Besides, the outcome in assay [10] and in assay [13] was inactive.
With `C=CC(=O)OCC(CO)(COC(=O)C=C)COC(=O)C=C`, the AC50 in assay [1] was 0.41 µM (active); in assay [3], 0.574 µM (active); in assay [6], 0.131 µM (active); in [12] it was 0.269 µM (active); in assay [13], 898 nM (active); in [14], 0.333 µM (active). For the same molecule, the AC50 in [15] was 0.135 µM (active). Moreover, the molecule was called inactive in assay [2], in assay [18], in [16], in [10] and in assay [11].
On to `C=C1CC/C=C(\C)CC[C@@H]2[C@@H]1CC2(C)C`, for which the AC50 is 28.8 µM (active) in [1]; 35 µM (active) in assay [3]; 30 µM (active) in [6]; 19.8 µM (active) in assay [7]; 19.4 µM (active) in assay [10]; 27.4 µM (active) in assay [12]. The concentration at half-maximal activity (AC50) is 29.1 µM (active) in [14] and 28.7 µM (active) in assay [15]. The molecule was classed as inactive in assay [16], in assay [8], in [9], in [11] and in assay [13].

For the origin of these results see PubChem BioAssay (EPA / NIEHS).
